Compounds without any hit were thinned out: in the full panel of roughly 83,000, 20% have a hit.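 Interpretation: 100, growth as untreated; towards 0, rising growth inhibition; 0, no net growth; 0 to -100, cell death. Compounds scoring below 10 were considered active.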 A number with no mark means an inactive call. Active and inactive are the calls of the source.
Experiments:
Assay in all cases: NCI-60 one-dose screen, 48 h (100 = growth as untreated, 0 = no growth, -100 = all killed)
Details in all cases: 10 µM unless noted
[1] = tested on: HCT-15 colon
[2] = tested on: HT29 colon
[3] = tested on: SNB-75 CNS
[4] = tested on: SNB-19 CNS
[5] = tested on: U251 CNS
[6] = tested on: PC-3 prostate
[7] = tested on: SK-MEL-5 melanoma
[8] = tested on: UACC-62 melanoma
[9] = tested on: LOX IMVI melanoma
[10] = tested on: SK-MEL-28 melanoma

| SMILES | growth [1] | growth [2] | growth [3] | growth [4] | growth [5] | growth [6] | growth [7] | growth [8] | growth [9] | growth [10] |
| --- | --- | --- | --- | --- | --- | --- | --- | --- | --- | --- |
| CN(C)S(=O)(=O)c1ccc(-c2nc(C(Cl)Cl)nc3cc(-c4ccc(F)cc4)nn23)cc1 | -35.7% (active) | -5.58% (active) | 48.3% | 23.5% | 2.76% (active) | 26.7% | 55.1% | 26% | -6.07% (active) | 27.1% |
| COc1ccc2c(c1)c(-c1nnc(N)nc1-c1c[nH]c3ccc(F)cc13)cn2C | 27.7% | 11.1% | 24.3% | 45.2% | 34.5% | 51.2% | 35.4% | 35.9% | 42.7% | 67.5% |
| CCN1CCN(c2ccc(NC(=O)Nc3ccc4c(ccn4-c4ccnc(C(=O)NC)c4)c3)cc2C(F)(F)F)CC1 | 9.57% (active) | -44.5% (active) | 43.7% | 81% | 44.7% | 52.6% | 67.4% | 92.8% | -87.7% (active) | -81% (active) |
| CCN(CC)c1ccc(/C=N/NC(=O)c2ccc(NS(C)(=O)=O)cc2)c(O)c1 | 20.1% | 27.4% | 48.1% | 34.7% | 23.8% | 31.7% | 0.13% (active) | 0.285% (active) |  | 23% |
| N#Cc1c(-c2cccs2)cc(-c2cnccn2)nc1SCC(=O)N/N=C/c1cccs1 | 62.8% | 30.9% | 42.8% | 47.7% | 19.5% | 53.6% | 20.5% | 55.6% | 7.29% (active) | 27.5% |
| CC1=C(C)C(=O)C(Nc2cccc(C(=O)OC(C)(C)C)c2)=C(Cl)C1=O | 80.2% | 98.2% | 58.4% | 91.5% | 88.5% | 76.9% | 98.1% | 93.4% | 62.6% | 104% |
| CC(C)(O)c1cncc(-c2ccc3ncc(C#N)c(N4CCc5cc(F)c(Cl)cc54)c3c2)c1 | 9.91% (active) | 9.96% (active) | -12.6% (active) | 11.2% | 20.1% | 11.9% | -22.4% (active) | -7.62% (active) |  | 9.63% (active) |
| CC1=C(C)C(=O)C(Nc2ccc(C)cc2)=C(Br)C1=O | 95.9% | 108% | 89% | 101% | 104% | 87.8% | 94% | 92.2% |  | 112% |
| NC(=O)n1c(=O)n(-c2cccc(C(F)(F)F)c2)c(=O)c2cc(-c3ccc(F)cc3F)ccc21 | 10.1% | 74.8% | -18.3% (active) | 11% | 6.64% (active) | -11.8% (active) | -59.7% (active) | -6.78% (active) |  | 26.1% |
| O=C(/C=C/c1cccc(F)c1)c1cccc(OCCCCOc2cccc(C(=O)/C=C/c3cccc(F)c3)c2)c1 | 97.6% | 106% | 102% | 94% | 105% | 97.6% | 98.6% | 94.8% | 95.2% | 105% |
| COc1ccc(CC(C)=C(c2ccc(OCCN3CCCC3)cc2)c2ccc(OCCN3CCCC3)cc2)cc1 | -85.2% (active) | -77.6% (active) | -76.7% (active) | -81% (active) | -70.1% (active) | -73.2% (active) | -96.1% (active) | -88.8% (active) |  | -92.2% (active) |
| CC1=C(C)C(=O)C(Nc2ccc3c(c2)OCO3)=C(Br)C1=O | 101% | 109% | 74.3% | 93.8% | 103% | 86% |  | 87.4% | 77.2% | 110% |
| COc1ccc(-c2c3c(cn2Cc2cccc(OC)c2)-c2oncc2CCC3)cc1 | 95.1% | 109% | 103% | 93.4% | 93.2% | 85.4% | 100% | 79.3% |  | 110% |
| N#Cc1c(-c2cccs2)cc(-c2cnccn2)nc1SCC(=O)N/N=C/c1ccncc1 | 106% | 109% | 99.3% | 101% | 105% | 96.4% | 101% | 91.4% |  | 112% |
| COc1ccc2c(c1)C=CC1(O2)Oc2ccc(OC)cc2C=C1C (configuration not stated) | 24.7% | 4.04% (active) | -8.45% (active) | 27.5% | 12.3% | 29.8% |  | 19.1% | 22.2% |  |
| COc1ccc(N2CCN(C3=C(Cl)C(=O)c4ncccc4C3=O)CC2)cc1 | 17.1% | 87.3% | 85.2% | 94.7% | 90.9% | 68.1% | 95% | 69.3% |  | 78.3% |
| Cc1ccc(C(=O)CSc2nnc(-c3ccc(-c4ccc(Cl)cc4)nc3C)o2)cc1 | 102% | 104% | 90.7% | 99.3% | 104% | 94.6% |  | 84.8% | 95.3% | 99.9% |
| O=c1c2cc(-c3ccc(F)cc3F)ccc2n(O)c(=O)n1-c1cccc(C(F)(F)F)c1 | 10.5% | 62.9% | -19.4% (active) | 10.5% | 5.79% (active) | -0.871% (active) |  | -0.381% (active) | 12.5% | 27.2% |
| COc1ccc([C@H]2C(=O)N(c3cc(OC)c(OC)c(OC)c3)[C@@H]2c2ccc(OC)c(O)c2)cc1 | 9.51% (active) | -3.08% (active) | 40.2% | 28.3% | 15.7% | 20.9% |  | 33.1% | 13.1% | 63.7% |
| COc1ccc(OC)c(NC(=O)CCCCCCNC(=O)C(O)(O)C(F)(F)F)c1 | 59.4% | 23.6% | 56.1% | 63.5% | 41.8% | 51.4% |  | 13% | 32.3% | 35.6% |
| C#C[C@]1(O)CC[C@H]2[C@@H]3CC=C4c5sc(Nc6cc(Cl)ccc6OC)nc5CC[C@]4(C)[C@H]3CC[C@@]21C | 16.3% | 34.9% | -1.39% (active) | 28.3% | 15.3% | -9.76% (active) |  | -3.92% (active) | -71.7% (active) | -59.1% (active) |
| Clc1cccc(/C=N/Nc2nc(N/N=C/c3cccc(Cl)c3)nc(N3CCOCC3)n2)c1 | -11.1% (active) | 8.21% (active) | 103% | 88% | 60.4% | 41.5% | 44.1% | 91.7% |  | 29.8% |
| COC(=O)[C@@H](Cc1c[nH]c2ccccc12)NC(=O)CCCCOc1cc(O)c2c(=O)cc(-c3ccccc3)oc2c1 | 80.8% | 107% | 72.3% | 89.4% | 92.2% | 73.6% |  | 66.3% | 54.7% | 101% |
| O=C(CCCCCCNC(=O)C(O)(O)C(F)(F)F)Nc1ccc(Cl)cc1 | 39.1% | 5.13% (active) | 42.5% | 31.7% | 13.9% | 35.3% |  | -18.8% (active) | 4.18% (active) | 27% |
| O=C(/C=C/c1ccc(Cl)c(Cl)c1)Nc1ncc(Cc2ccc(Cl)c(Cl)c2)s1 | 29% | 36.2% | 95.5% | 74% | 58.2% | 45.3% | 51.4% | 10.3% |  | 48.5% |
| COc1ccc(/C(=N\NC(N)=S)c2ccc(Cl)cc2)cc1OC | 16% | -1.79% (active) | -8.75% (active) | 24.1% | 22.4% | 36.4% |  | 18.9% | 40.5% | 47.6% |
| COc1cc(-c2nc(-c3ccccc3)[nH]c2-c2ccnc(NCCCNS(=O)(=O)c3ccc(C)cc3)n2)ccc1F | 62.9% | 69.5% | 105% | 104% | 88.6% | 55% |  | 97.5% | 83.4% | 101% |
| N#C/C(=C\c1ccc(-c2ccc(Cl)cc2)o1)C(=O)Nc1ncc(Cc2ccc(Br)cc2)s1 | 15.3% | 7.27% (active) | -18.1% (active) | 3.38% (active) | -81.9% (active) | 9.73% (active) |  | 1% (active) | -69.7% (active) | 11% |

Source: PubChem BioAssay (NCI)
